Assay results: the supplement of paper PMC11732987, “Enantioselective OTUD7B fragment discovery through chemoproteomics screening and high-throughput optimisation” (Communications Chemistry, 2025)

Legend:
Experiment in all cases: log2 ratio of Biotin-Ahx-Ub-VS probe labelling (fragment/DMSO); higher = less target engagement (more negative = stronger competition), active = hit call of the paper (q ≤ 0.05, log2 ratio ≤ -1)
Conditions in all cases: compound concentration: 200 uM; treatment time: 3 h
[1] = molecular target: USP9X (UniProt Q93008)
How it was run: (§1)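 HEK293T lysate (495 µg per sample, in Tris/CHAPS/IGEPAL buffer with protease inhibitors) was treated in triplicate with fragment at 200 µM or with DMSO for 3 h. It was then treated with Biotin-Ahx-Ub-VS (0.5 µM final) for 1 h. Labelled DUBs were NeutrAvidin-enriched, digested with LysC and trypsin, and run by diaPASEF LC-MS/MS. Spectronaut label-free quantities were global-median-normalised. Values are average log2 ratios fragment/DMSO by unpaired t-test, using proteins with ≥2 unique peptides.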

[2] = molecular target: UniProt O00487
How it was run: as §1

[3] = molecular target: UniProt O00507
How it was run: as §1

[4] = molecular target: UniProt P51784
How it was run: as §1

[5] = molecular target: T1, UniProt Q5T2D3
T1 sequence (whole entry): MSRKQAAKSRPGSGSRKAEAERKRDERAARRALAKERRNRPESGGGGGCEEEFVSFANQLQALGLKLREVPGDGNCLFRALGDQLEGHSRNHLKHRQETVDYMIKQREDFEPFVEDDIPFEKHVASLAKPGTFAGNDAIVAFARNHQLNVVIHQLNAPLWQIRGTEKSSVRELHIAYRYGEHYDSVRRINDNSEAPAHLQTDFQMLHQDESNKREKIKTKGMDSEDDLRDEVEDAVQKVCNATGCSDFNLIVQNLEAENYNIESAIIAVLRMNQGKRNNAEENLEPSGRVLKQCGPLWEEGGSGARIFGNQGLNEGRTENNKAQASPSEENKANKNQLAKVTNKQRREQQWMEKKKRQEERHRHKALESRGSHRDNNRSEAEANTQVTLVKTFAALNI
How it was run: as §1

[6] = molecular target: T2, UniProt Q8TE49
T2 sequence (whole entry): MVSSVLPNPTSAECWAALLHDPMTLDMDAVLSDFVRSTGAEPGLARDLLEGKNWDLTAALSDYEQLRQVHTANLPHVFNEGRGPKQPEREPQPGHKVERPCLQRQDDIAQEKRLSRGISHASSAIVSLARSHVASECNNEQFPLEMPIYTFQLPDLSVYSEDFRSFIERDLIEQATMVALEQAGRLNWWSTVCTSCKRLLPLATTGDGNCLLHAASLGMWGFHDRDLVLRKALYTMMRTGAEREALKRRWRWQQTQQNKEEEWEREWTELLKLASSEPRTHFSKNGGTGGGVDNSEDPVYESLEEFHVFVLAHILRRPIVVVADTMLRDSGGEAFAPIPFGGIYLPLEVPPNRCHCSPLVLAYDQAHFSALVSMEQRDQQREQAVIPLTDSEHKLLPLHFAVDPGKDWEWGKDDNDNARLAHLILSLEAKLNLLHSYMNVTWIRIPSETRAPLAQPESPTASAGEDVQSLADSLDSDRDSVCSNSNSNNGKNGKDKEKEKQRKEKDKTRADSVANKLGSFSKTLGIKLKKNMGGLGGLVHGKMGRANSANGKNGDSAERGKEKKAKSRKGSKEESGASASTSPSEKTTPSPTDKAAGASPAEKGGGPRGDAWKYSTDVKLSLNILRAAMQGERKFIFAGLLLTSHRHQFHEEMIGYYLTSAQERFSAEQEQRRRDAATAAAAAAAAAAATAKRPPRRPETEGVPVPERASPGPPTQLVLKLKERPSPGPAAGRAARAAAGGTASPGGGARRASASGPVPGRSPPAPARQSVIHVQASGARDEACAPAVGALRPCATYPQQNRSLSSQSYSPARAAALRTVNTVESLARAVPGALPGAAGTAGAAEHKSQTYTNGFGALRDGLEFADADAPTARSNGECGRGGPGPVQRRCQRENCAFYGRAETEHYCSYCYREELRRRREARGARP
How it was run: as §1

[7] = molecular target: T3, UniProt Q9P2H5
T3 sequence (whole entry): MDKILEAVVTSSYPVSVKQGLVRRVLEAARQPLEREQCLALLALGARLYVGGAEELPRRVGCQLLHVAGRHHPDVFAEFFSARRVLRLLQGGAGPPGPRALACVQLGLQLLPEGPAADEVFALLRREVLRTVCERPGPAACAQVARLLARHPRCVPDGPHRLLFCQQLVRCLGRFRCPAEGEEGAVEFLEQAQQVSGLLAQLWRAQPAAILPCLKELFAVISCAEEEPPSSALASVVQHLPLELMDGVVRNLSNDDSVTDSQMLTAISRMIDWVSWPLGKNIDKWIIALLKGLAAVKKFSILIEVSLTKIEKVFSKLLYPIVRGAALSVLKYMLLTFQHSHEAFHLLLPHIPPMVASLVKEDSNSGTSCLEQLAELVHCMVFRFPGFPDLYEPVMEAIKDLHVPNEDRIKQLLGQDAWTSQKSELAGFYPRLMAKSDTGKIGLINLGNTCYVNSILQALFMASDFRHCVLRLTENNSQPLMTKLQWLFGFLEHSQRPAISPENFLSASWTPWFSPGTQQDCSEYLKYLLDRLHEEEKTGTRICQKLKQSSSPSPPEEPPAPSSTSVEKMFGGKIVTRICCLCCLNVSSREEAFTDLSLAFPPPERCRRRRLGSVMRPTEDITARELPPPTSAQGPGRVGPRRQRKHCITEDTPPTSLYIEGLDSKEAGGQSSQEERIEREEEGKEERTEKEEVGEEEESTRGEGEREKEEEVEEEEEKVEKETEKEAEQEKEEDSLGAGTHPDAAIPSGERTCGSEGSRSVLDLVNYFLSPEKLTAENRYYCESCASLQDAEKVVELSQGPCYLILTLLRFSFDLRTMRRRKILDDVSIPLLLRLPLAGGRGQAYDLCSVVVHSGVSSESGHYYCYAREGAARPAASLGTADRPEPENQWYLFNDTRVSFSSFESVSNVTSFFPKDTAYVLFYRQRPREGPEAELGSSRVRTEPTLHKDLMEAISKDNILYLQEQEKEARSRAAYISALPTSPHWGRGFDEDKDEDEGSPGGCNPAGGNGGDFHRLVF
How it was run: as §1

[8] = molecular target: T4, UniProt Q9UGI0
T4 sequence (whole entry): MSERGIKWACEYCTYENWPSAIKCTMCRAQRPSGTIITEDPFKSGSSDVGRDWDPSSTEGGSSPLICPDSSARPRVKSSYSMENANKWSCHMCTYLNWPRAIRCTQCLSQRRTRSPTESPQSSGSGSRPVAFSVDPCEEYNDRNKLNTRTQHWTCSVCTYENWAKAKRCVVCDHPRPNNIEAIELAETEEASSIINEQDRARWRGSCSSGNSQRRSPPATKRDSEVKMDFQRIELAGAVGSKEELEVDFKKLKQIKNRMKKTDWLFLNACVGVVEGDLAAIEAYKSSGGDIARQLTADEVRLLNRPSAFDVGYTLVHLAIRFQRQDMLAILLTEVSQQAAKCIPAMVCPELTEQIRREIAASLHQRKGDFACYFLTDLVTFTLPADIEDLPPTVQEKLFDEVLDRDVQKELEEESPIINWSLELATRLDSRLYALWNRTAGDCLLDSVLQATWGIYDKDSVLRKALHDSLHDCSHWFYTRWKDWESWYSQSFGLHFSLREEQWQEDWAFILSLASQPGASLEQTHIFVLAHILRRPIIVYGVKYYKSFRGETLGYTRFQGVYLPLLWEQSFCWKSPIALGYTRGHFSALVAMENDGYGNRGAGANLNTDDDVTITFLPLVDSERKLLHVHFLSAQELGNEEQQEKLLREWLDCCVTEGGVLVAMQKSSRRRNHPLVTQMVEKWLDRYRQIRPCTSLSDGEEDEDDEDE
How it was run: as §1

[9] = molecular target: T5, YOD1 (UniProt Q5VVQ6)
T5 sequence (whole entry): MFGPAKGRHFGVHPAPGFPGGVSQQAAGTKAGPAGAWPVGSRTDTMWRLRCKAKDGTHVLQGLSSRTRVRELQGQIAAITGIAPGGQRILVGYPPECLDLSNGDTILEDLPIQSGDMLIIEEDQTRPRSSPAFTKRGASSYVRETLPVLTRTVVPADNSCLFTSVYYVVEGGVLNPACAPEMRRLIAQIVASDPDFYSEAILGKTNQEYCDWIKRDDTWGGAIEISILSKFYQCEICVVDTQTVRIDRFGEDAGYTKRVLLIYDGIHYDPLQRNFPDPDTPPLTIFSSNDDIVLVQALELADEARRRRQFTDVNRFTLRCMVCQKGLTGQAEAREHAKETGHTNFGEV
How it was run: as §1

Measured: log2 ratio of Biotin-Ahx-Ub-VS probe labelling

Chain of UniProt O00487 (O00487 whole entry): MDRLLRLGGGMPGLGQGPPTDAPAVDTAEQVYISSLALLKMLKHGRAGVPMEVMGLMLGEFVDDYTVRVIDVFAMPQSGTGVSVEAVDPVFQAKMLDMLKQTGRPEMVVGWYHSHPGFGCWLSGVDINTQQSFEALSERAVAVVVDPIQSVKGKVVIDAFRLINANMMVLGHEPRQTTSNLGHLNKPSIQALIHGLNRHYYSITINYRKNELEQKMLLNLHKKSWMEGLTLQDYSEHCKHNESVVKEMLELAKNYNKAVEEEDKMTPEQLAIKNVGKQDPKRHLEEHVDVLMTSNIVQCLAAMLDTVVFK
Chain of USP9X (Q93008 whole entry, the tested form may be a part): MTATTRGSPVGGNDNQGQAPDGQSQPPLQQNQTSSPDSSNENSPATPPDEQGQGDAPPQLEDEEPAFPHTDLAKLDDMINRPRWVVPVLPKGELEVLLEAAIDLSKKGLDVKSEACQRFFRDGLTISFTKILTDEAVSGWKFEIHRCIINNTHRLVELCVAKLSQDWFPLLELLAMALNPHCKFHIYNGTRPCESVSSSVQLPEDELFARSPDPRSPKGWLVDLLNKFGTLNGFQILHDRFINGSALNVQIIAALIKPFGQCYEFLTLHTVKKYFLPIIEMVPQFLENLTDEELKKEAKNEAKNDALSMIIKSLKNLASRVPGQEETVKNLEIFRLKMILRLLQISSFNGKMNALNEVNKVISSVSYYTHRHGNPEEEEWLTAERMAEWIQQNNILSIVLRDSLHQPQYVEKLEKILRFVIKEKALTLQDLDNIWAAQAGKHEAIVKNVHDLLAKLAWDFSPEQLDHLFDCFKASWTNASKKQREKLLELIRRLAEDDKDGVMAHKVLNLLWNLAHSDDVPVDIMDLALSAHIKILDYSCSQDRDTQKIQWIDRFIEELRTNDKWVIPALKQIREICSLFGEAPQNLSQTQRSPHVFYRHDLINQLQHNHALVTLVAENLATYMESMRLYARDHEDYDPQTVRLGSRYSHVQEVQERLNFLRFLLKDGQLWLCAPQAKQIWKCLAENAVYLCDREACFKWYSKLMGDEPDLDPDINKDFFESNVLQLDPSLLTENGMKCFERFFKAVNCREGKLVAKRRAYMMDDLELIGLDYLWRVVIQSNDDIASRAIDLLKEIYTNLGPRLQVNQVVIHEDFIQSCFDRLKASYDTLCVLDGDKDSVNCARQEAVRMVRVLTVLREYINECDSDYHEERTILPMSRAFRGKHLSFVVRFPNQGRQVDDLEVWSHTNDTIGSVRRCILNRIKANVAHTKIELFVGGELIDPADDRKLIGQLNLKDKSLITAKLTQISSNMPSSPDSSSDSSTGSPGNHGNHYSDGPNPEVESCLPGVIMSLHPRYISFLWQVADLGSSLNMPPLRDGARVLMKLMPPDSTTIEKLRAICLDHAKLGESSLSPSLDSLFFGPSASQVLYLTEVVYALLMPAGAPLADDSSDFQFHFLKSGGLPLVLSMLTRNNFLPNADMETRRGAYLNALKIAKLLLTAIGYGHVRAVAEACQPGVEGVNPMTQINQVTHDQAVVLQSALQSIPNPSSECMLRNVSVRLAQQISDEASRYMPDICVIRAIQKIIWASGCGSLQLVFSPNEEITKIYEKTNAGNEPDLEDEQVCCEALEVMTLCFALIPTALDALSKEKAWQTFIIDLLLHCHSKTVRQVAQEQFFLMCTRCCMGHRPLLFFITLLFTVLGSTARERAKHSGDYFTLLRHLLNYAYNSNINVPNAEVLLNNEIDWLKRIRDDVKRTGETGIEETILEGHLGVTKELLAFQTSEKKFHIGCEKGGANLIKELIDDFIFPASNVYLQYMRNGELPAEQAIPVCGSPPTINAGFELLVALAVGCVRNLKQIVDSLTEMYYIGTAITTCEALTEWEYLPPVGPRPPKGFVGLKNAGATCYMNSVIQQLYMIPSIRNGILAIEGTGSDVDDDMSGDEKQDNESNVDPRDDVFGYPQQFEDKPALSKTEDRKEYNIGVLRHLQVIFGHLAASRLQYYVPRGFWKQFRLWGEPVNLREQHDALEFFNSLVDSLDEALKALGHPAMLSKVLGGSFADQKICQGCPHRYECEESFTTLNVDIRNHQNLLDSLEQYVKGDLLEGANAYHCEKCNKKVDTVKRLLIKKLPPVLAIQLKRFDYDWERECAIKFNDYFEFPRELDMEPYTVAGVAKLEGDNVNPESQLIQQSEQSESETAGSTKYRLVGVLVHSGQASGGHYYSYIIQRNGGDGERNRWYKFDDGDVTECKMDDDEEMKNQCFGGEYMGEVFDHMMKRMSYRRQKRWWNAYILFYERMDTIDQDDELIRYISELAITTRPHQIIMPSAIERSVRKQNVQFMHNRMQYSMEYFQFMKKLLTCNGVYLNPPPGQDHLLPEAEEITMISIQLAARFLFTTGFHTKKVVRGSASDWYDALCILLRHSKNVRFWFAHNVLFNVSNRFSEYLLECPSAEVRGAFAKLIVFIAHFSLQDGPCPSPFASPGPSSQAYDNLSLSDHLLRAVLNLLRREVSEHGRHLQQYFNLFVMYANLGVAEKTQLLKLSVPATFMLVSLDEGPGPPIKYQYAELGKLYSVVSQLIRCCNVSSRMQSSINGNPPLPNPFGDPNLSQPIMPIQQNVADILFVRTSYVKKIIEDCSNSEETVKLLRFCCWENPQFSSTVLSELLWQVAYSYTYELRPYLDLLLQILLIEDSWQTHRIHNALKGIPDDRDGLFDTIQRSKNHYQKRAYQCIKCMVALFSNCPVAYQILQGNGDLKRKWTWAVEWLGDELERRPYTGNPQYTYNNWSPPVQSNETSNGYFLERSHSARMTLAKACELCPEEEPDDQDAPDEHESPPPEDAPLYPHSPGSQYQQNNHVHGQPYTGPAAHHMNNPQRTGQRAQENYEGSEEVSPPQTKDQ
Chain of UniProt P51784 (P51784 whole entry): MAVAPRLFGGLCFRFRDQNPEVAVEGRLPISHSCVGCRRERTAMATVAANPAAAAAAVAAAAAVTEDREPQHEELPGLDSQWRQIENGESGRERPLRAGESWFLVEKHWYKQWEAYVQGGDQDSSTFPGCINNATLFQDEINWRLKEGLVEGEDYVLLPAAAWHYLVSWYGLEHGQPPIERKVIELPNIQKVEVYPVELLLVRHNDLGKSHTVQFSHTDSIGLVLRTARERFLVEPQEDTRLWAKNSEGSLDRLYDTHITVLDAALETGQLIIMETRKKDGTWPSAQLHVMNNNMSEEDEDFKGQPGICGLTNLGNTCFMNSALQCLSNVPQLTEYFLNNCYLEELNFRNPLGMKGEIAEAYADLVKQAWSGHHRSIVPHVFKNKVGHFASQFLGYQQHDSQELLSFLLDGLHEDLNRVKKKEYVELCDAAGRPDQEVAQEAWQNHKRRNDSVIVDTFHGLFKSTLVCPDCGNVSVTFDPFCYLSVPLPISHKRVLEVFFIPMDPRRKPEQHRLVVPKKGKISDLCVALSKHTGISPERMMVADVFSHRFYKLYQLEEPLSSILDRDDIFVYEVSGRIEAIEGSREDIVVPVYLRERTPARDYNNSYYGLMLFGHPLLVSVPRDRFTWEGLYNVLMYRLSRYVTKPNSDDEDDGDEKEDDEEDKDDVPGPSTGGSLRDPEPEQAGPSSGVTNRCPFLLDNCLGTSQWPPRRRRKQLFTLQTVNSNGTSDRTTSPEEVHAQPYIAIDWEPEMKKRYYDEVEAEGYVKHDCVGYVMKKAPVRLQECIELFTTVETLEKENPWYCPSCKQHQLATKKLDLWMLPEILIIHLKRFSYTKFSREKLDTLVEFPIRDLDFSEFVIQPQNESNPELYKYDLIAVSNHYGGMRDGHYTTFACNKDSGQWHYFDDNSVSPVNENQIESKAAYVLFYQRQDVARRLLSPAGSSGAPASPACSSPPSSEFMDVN

Cc1ccc(CC(NC(=O)CCl)c2ccccn2)cc1.Cl (centres undefined)
inactive: [1] 0.139 | [2] 0.244 | [3] -0.0403 | [4] 0.188 | [5] 0.254 | [6] 0.237 | [7] -0.00516 | [8] -0.0851 | [9] 0.248
